# From PubChem BioAssay (Tox21)
# A number with no mark means an inactive call. Results filed as inconclusive are left out. Where a call stands in place of a potency, no number is given. Calls of active or inactive are those of the source. Unless noted, the call rests on the fitted dose curve; in most records, active means well fitted curve in the direction sought with a large enough effect in the repeat runs; inconclusive means weak or mixed curves; inactive means no such curve, though single readings can be large; an effect the other way counts as inactive or inconclusive.
# Tests used:
# [1] = qHTS assay to identify small molecule antagonists of the glucocorticoid receptor (GR) signaling pathway - cell viability counter screen (AID 720693); further: nearly all actives have a fitted effect of over 55% in size
# [2] = qHTS assay for identifying genotoxic compounds that show differential cytotoxicity against isogenic chicken DT40 cell lines with known DNA damage response pathways - wild type cell line (AID 743012); further: nearly all actives have a fitted effect of over 60% in size; further: potency means the concentration at half of the fitted maximal effect
# Summary of the method: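 Viability of DNA repair-proficient chicken DT40 cells was assessed by CellTiter-Glo luminescence following 40 h compound exposure at 37 C/5% CO2.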
# [3] = qHTS assay for identifying genotoxic compounds that show differential cytotoxicity against isogenic chicken DT40 cell lines with known DNA damage response pathways - Rev3 mutant cell line (AID 743014); further: nearly all actives have a fitted effect of over 55% in size; further: potency means the concentration at half of the fitted maximal effect
# [4] = qHTS assay for identifying genotoxic compounds that show differential cytotoxicity against isogenic chicken DT40 cell lines with known DNA damage response pathways - Rad54/Ku70 mutant cell line (AID 743015); further: nearly all actives have a fitted effect of over 60% in size; further: potency means the concentration at half of the fitted maximal effect
# [5] = qHTS assay to identify small molecule antagonists of the androgen receptor (AR) signaling pathway - cell viability counter screen (AID 743033; further: nearly all actives have a fitted effect of over 45% in size)
# [6] = qHTS assay to identify small molecule antagonists of the androgen receptor (AR) signaling pathway using the MDA cell line - cell viability counter screen (AID 743041; further: nearly all actives have a fitted effect of over 45% in size)
# Summary of the method: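 In this qHTS counter assay, fluorescence intensity after CellTiter-Fluor addition indicated viability of MDA-kb2 AR-luc cells given compounds and R1881 for 16 h at 37C.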
# [7] = molecular target: Androgen receptor (Homo sapiens) (UniProt P10275); experiment: qHTS assay to identify small molecule antagonists of the androgen receptor (AR) signaling pathway (AID 743035; active means well fitted inhibition curve with a large enough effect in the signal ratio in the repeat runs, not every such curve was filed as active; the % refers to the signal ratio)
# Summary of the method: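 Reporter HEK293 cells were exposed to compounds and R1881 overnight (16 h, 37C); beta-lactamase activity was then quantified by FRET fluorescence.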
# [8] = molecular target: Androgen receptor (Homo sapiens) (UniProt P10275); experiment: qHTS assay to identify small molecule agonists of the androgen receptor (AR) signaling pathway (AID 743036; active means well fitted activation curve with a large enough effect in the signal ratio in the repeat runs, with a control signal flat, not every such curve was filed as active; the % refers to the signal ratio)
# Summary of the method: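 Reporter line: GeneBLAzer AR-UAS-bla-GripTite (HEK293). Steps: plate cells, 4 h rest, add compounds, 16 h at 37C, add LiveBLAzer B/G substrate, 2 h at RT, read fluorescence.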
# [9] = molecular target: Androgen receptor (Homo sapiens) (UniProt P10275); experiment: qHTS assay to identify small molecule agonists of the androgen receptor (AR) signaling pathway using the MDA cell line (AID 743040; further: nearly all actives have a fitted effect of over 20% in size)
# Summary of the method: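 Cell-based luciferase reporter: MDA-kb2, MMTV promoter (AR + GR response elements). 16 h compound exposure at 37C; ONE-Glo, 30 min RT, luminescence.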
# [10] = molecular target: Androgen receptor (Homo sapiens) (UniProt P10275); experiment: qHTS assay to identify small molecule antagonists of the androgen receptor (AR) signaling pathway using the MDA cell line (AID 743042; further: nearly all actives have a fitted effect of over 55% in size)
# Summary of the method: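 MDA-kb2 cells (human breast carcinoma, stably carrying an MMTV-luciferase reporter responsive to AR and GR) were plated at 3,000 cells/well and preincubated 5 hr at 37C, then given compound plus R1881 agonist for 16 h. ONE-Glo luminescence was read.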
# Chain of Androgen receptor (Homo sapiens) (P10275 whole entry, looked up): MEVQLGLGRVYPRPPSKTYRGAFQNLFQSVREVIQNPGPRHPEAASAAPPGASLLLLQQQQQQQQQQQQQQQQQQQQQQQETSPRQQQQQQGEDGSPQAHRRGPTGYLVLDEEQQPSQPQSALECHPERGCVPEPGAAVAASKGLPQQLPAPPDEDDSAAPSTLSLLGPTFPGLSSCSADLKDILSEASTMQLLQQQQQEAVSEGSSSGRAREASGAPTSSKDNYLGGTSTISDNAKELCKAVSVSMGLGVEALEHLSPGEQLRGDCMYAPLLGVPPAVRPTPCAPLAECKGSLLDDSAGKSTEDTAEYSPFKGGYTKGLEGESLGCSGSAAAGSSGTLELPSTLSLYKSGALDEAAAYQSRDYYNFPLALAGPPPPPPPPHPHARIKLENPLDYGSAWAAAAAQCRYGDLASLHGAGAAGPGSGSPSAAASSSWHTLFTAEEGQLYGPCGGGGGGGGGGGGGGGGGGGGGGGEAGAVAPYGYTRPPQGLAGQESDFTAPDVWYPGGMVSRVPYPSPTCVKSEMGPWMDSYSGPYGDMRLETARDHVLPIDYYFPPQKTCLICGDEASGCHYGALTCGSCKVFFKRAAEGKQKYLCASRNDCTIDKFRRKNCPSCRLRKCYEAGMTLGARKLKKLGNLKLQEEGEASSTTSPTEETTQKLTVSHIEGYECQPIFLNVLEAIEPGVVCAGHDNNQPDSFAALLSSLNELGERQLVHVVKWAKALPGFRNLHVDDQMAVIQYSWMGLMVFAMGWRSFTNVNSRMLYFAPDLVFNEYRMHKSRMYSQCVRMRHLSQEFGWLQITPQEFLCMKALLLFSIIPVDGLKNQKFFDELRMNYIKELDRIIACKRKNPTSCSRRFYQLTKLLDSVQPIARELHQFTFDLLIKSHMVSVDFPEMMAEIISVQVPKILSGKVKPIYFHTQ
Structure (SMILES),outcome [1],Potency [2],Potency [3],Potency [4],outcome [5],Potency [6],outcome [7],outcome [8],Potency [9],outcome [10]
CC1c2ccccc2CN1NC(=O)c1ccc(Cl)c(S(N)(=O)=O)c1 (stereo not drawn),inactive,inactive,inactive,inactive,inactive,inactive,–,–,–,–
CC(=O)O[C@@H]1CC2CCC1(C)C2(C)C (stereo partly drawn),inactive,inactive,inactive,inactive,inactive,–,inactive,inactive,inactive,inactive
CC(C)Cn1cnc2c1c(=O)n(C)c(=O)n2C,inactive,inactive,inactive,inactive,inactive,inactive,–,–,–,–
O=Cc1cc2ccccc2o1,inactive,inactive,inactive,inactive,inactive,inactive,–,–,–,–
O=C(O)[C@H](O)c1ccccc1,inactive,inactive,inactive,inactive,inactive,inactive,–,–,–,–
CC12CCC(C1)C(C)(C)C2O (stereo not drawn),inactive,inactive,inactive,inactive,inactive,inactive,–,–,–,–
COP(=O)(O)OP(=O)(O)OC,inactive,inactive,inactive,inactive,inactive,inactive,–,–,–,–
CCCCCCCCCCCCCCCCCC#N,inactive,inactive,inactive,inactive,inactive,inactive,–,–,–,–
CCOc1cccc(N)c1,inactive,inactive,inactive,inactive,inactive,inactive,–,–,–,–
CCOCCOCC,inactive,inactive,inactive,inactive,inactive,inactive,–,–,–,–
Cc1cc(-c2ccccc2)nnc1NCCN1CCOCC1,inactive,inactive,inactive,inactive,inactive,inactive,–,–,–,–
CCCCSCCCC,inactive,inactive,inactive,inactive,inactive,inactive,–,–,–,–
CC(C)Nc1ccccc1,inactive,inactive,inactive,inactive,inactive,inactive,–,–,–,–
C[Si]1(C)O[Si](C)(C)O[Si](C)(C)O[Si](C)(C)O[Si](C)(C)O1,inactive,inactive,inactive,inactive,inactive,inactive,–,–,–,–
CCCc1ccc(O)cc1,inactive,inactive,inactive,inactive,inactive,inactive,–,–,–,–
O=C1CCC(=O)N1Cl,inactive,inactive,inactive,inactive,inactive,inactive,–,–,–,–
CC(N)CCCC(C)(C)O (stereo not drawn),inactive,inactive,inactive,inactive,inactive,inactive,–,–,–,–
CN(C)CC/C=C1/c2ccccc2COc2ccc(CC(=O)O)cc21,inactive,inactive,inactive,inactive,inactive,inactive,–,–,–,–
O=C(O)c1cc2ccccc2nc1C(=O)O,inactive,inactive,inactive,inactive,inactive,inactive,–,–,–,–
Cn1c(=O)c2c(ncn2CCO)n(C)c1=O,inactive,inactive,inactive,inactive,inactive,inactive,–,–,–,–
C[C@]12CCC(=O)C=C1CC[C@H]1[C@@H]3CC[C@](O)(C(=O)CO)[C@@]3(C)C[C@H](O)[C@@]12F,inactive,23.7 µM (active),11.9 µM (active),21.1 µM (active),inactive,inactive,–,–,–,–
CCCC(=O)Nc1ccc(OCC(O)CNC(C)C)c(C(C)=O)c1 (stereo not drawn),inactive,inactive,inactive,inactive,inactive,inactive,–,–,–,–
COc1c2occc2c(OC)c2c(=O)cc(C)oc12,inactive,inactive,inactive,inactive,inactive,inactive,–,–,–,–
CC(CO)(CO)CO,inactive,inactive,inactive,inactive,inactive,inactive,–,–,–,–
CC1=C(C(=O)O)N2C(=O)[C@@H](NC(=O)[C@H](N)c3ccccc3)[C@H]2SC1,inactive,inactive,inactive,inactive,inactive,inactive,–,–,–,–
C/C=C(\C)C(=O)OCCc1ccccc1,inactive,inactive,inactive,inactive,inactive,inactive,–,–,–,–
N#Cc1cscn1,inactive,inactive,inactive,inactive,inactive,inactive,–,–,–,–
CCCCCCCCCCOC(C)=O,inactive,inactive,inactive,inactive,inactive,inactive,–,–,–,–
CCCCOCCOC(=O)COc1ccc(Cl)cc1Cl,inactive,inactive,inactive,inactive,inactive,inactive,–,–,–,–
O=[N+]([O-])c1c(Cl)cc(Cl)cc1Cl,inactive,inactive,inactive,inactive,inactive,inactive,–,–,–,–
